HT1080 IDH1KD tx: qHTS for induction of synthetic lethality in tumor cells producing 2HG: qHTS for the HT-1080-IDH1KD cell line | actives 2% (n = 360,000) | HT-1080 IDH1 knockdown viability, ATP luminescence, 48 h | Potency, µM (series often up to 46.1 µM), for the others: at the highest dose activity, negative = toxicity, most hits filed as cytotoxic;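 further: potency means the concentration at half of the fitted maximal effect; 0% = DMSO wells and -100% = cell-free medium wells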
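In this qHTS, HT-1080 cells depleted of IDH1 are exposed for 48 h at 37 °C to compound titrations. Toxicity is scored from CellTiter-Glo luminescence, with DMSO as full viability and medium alone as none.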
DT40 TDP1 CPT: qHTS for Inhibitors of human tyrosyl-DNA phosphodiesterase 1 (TDP1): qHTS in cells in presence of CPT | Potency, µM (doses to about 46.2 µM), for the others: at the top dose activity change, negative = growth inhibition, actives largely listed as inhibitors | chicken DT40 Tdp1-/-;hTDP1 cells + 20 nM CPT, ATP luminescence, 48 h | actives 12% (n = 420,000) | AID 686979, 2013; further: potency means the concentration at half of the fitted maximal effect; nearly all actives have a fitted effect of over 55% in size
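Chicken DT40 Tdp1-/- cells complemented with human TDP1, 400 cells/well, exposed to compounds plus 20 nM camptothecin for at least 48 h at 37 C; viability read as ATP content by CellTiter-Glo luminescence.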
DT40 TDP1 no CPT: qHTS for Inhibitors of human tyrosyl-DNA phosphodiesterase 1 (TDP1): qHTS in cells in absence of CPT; DT40 Tdp1-/- hTDP1 cells, no CPT, ATP luminescence, 48 h; Potency, µM (doses to about 46.2 µM), without a hit: at the top dose activity change, negative = growth inhibition, hits mostly inhibitors; actives 15% (n = 420,000); AID 686978, 2013; further: potency means the concentration at half of the fitted maximal effect; nearly all actives have a fitted effect of over 55% in size
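No-CPT arm: Tdp1-/-;hTDP1 DT40 cells (400/well) plus compounds, incubated ≥48 hr at 37 °C. Readout CellTiter-Glo luminescence.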
IL-1B inflam inh: qHTS for Inhibitors of Inflammasome Signaling: IL-1-beta AlphaLISA Primary Screen. activity change, % at 57.5 µM. THP-1 LPS/ATP IL-1B secretion, AlphaLISA, 16 h; active compounds read low. actives 4.7% (n = 360,000); in the data active means activity change below about -50%; inconclusive means mostly about -30% to -49%
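THP-1 cells pretreated 1 hr with compounds (up to 57.5 uM final), then stimulated with LPS (250 ng/mL final) plus ATP (1.25 mM final); secreted IL-1B measured by AlphaLISA after 16 hr, decreased signal indicating inhibition.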
ELG1 DNA repair: qHTS screen for small molecules that inhibit ELG1-dependent DNA repair in human embryonic kidney (HEK293T) cells expressing luciferase-tagged ELG1; HEK293T ELG1-luciferase reporter, luminescence, 16 h; DNA damage induced by 5-fluorouridine; Potency, µM (titrated, usually from 46.1 µM), inactives show at the top dose activity change, negative = inhibition, usual class: inhibitors; actives 2.3% (n = 330,000); AID 504467, 2011; further: potency means the concentration at half of the fitted maximal effect; nearly all actives have a fitted effect of over 55% in size
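DMSO vehicle served as the neutral condition. Each well held 2,000 cells given 5-fluorouridine plus compound; after 16 hr at 37 °C/5% CO2, ONE-Glo was added and luciferase measured 30 min later.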
HT1080NT lethal: qHTS for induction of synthetic lethality in tumor cells producing 2HG: qHTS for the HT-1080-NT fibrosarcoma cell line; HT-1080-NT fibrosarcoma viability, CellTiter-Glo ATP luminescence, 48 h; Potency, µM (doses to about 46.1 µM), for inactives: at the top dose activity, negative = less viability, usual class: cytotoxic; actives 1.6% (n = 360,000); AID 686970, 2013;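 further: NT is the 2HG producing partner of a matched IDH1 knockdown line; potency means the concentration at half of the fitted maximal effect; 0% = DMSO-treated cells and -100% = media-only wells without cells; nearly all actives have a fitted effect of over 55% in size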
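Toxicity toward the 2HG-producing NT line was scored as %Activity, normalised to DMSO and no-cell wells, from CellTiter-Glo luminescence after 48 hours' treatment.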
Numbers without * were called inactive; i = inactive; ? = inconclusive; . = no result given. Sampled rows, rich in hits. Any-hit rate of the full collection: about 19%. Unless noted, the call rests on the fitted dose curve; in most records, active means well fitted curve in the direction sought with a large enough effect; inconclusive means small, poorly fitted or top-dose-only effect, or another doubt; inactive means no such curve, though single readings can be large; an effect the other way counts as inactive or inconclusive. Unless noted, on the % scale 0 is the no-effect control and ±100 the full control effect.

SMILES	HT1080 IDH1KD tx	DT40 TDP1 CPT	DT40 TDP1 no CPT	IL-1B inflam inh	ELG1 DNA repair	HT1080NT lethal
COc1cccc(-n2sc3c(c2=S)-c2cc(OC)ccc2NC3(C)C)c1	?	?	?	-22.8	?	?
O=C(Cn1c(=O)oc2ccccc21)Nc1ccccc1C(F)(F)F	-2.3%	?	6.51µM*	16.4	2.1%	0.4%
NC(=O)C1CCCN(C(=O)c2cccc(S(=O)(=O)N(Cc3ccccc3)c3ccccc3)c2)C1 (stereo unspecified)	-1.7%	-20.7%	?	-1.5	-0.4%	7.2%
Clc1ccc(C2=Nc3cc(Cl)ccc3OC2)cc1	3.1%	?	?	15.5	?	15.5%
COc1cc2ccc(=O)oc2c(CC=C(C)C)c1OC	0.4%	-24.7%	-20.1%	-12.4	-8.2%	0.0%
CC1Nc2ncnc(N3CCc4ccccc4C3)c2N(Cc2ccc(Cl)cc2)C1=O (stereo unspecified)	-27.9%	?	?	?	8.7%	-16.7%
CCCn1c(SCC(=O)c2c(C)[nH]c(C)c2C(=O)OCC)nc2ccccc21	3.7%	16.4µM*	?	0.0	?	8.3%
CN(C)C(=O)c1cc(-c2ccccc2)no1	10.0%	-1.0%	-5.4%	-21.4	?	7.3%
O=C(CN1C(=O)c2ccccc2C1=O)Nc1ccccc1	2.8%	2.2%	5.3%	33.1	2.3%	14.4%
Cc1oc2cc3oc(=O)c(CCC(=O)NCc4ccccn4)c(C)c3cc2c1C	7.3%	?	-86.5%	-5.7	?	5.9%
Cc1cc(C)c(OCC(=O)OCC(=O)N2CCCc3ccccc32)c(C)c1	8.4%	-5.3%	-11.5%	18.6	18.2%	13.3%
N#Cc1cccc(NC(=O)CSc2nnc(C3CC3)n2C2CC2)c1	14.0%	-1.6%	-10.0%	-23.2	?	-2.3%
CCOc1ccc(CNS(=O)(=O)c2ccc3c(c2)CCCN3C(C)=O)cc1OC	.	?	18.4µM*	.	.	.
O=c1c2ccccc2nc2n1CCN2Cc1ccc(Cl)cc1	-23.2%	18.4µM*	?	-78.0*	-18.8%	?
Cc1ccc(OCC(=O)Nc2ccc(N3CCN(C(=O)c4ccco4)CC3)cc2)cc1	-14.6%	?	23.1µM*	-58.9*	?	-17.9%
COc1ccc(CN2CCC(C(=O)Nc3ccc(Oc4ccccc4)nc3)CC2)cc1F	-1.4%	20.6µM*	18.4µM*	i	?	-0.4%
Cc1ccc(Nc2nc(-c3sc(NC(=O)c4cccc(Cl)c4)nc3C)cs2)cc1	.	.	.	.	-3.2%	.
COc1ccc(OCC(=O)NNC(=O)c2cccnc2)cc1	11.0%	-5.2%	-11.9%	13.5	6.3%	16.0%
CCCOc1ccc(C(=O)N2CCN(c3ccc(N)cc3Cl)CC2)cc1	11.7%	23.1µM*	20.6µM*	-10.4	-10.2%	-2.4%

Screening results as filed in PubChem BioAssay.
